MCF10A rerep: DNA re-replication induction in MCF 10a cells. Potency, µM (highest dose often 46.1 µM), inactives show at the highest dose activity, positive = re-replication, most hits filed as activators. MCF 10A DNA re-replication, Hoechst nuclear intensity, 48 h. hit rate 2.9% among 350,000. AID 624296; also: potency is read from the fitted curve at half-maximal effect; % of control where 0% means no effect; nearly all actives have a fitted effect of over 50% in size
SW480 rereplic: DNA re-replication induction in SW480 cells; SW480 DNA re-replication, Hoechst DNA content imaging, 48 h; Potency, µM (highest dose often 46.1 µM), inactives show at the top dose re-replication activation, most hits filed as activators; hit rate 1.8% among 340,000; also: potency is read from the fitted curve at half-maximal effect; % of control where 0% means no effect; nearly all actives have a fitted effect of over 55% in size
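Quantitative HTS format with DMSO vehicle controls; 48 hr drug incubation at 37 C, then 40 min Hoechst staining and scanning imager measurement at 405 nm excitation.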
TDP1 cell CPT: DT40-hTDP1 cell growth loss with CPT | chicken DT40 Tdp1-/-;hTDP1 cells + 20 nM CPT, ATP luminescence, 48 h | Potency, µM (titrated, usually from 46.2 µM), for inactives: at the top dose activity change, negative = growth inhibition, usual class: inhibitors | hit rate 12% among 420,000 | AID 686979; also: potency is read from the fitted curve at half-maximal effect; % is scaled to controls: 0 for no effect and ±100 for the full control effect; nearly all actives have a fitted effect of over 55% in size
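Cell growth measured by CellTiter-Glo luminescence after a minimum 48 h, 37 C compound exposure with 20 nM CPT in Tdp1-knockout DT40 cells stably expressing hTDP1, seeded 400/well; qHTS titration format.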
IL-1B inflam inh: inflammasome signaling inhibition, IL-1 beta readout; hit rate 4.7% among 360,000; THP-1 LPS/ATP IL-1B secretion, AlphaLISA, 16 h; stronger effect = lower value; AID 743279; activity change, % at 57.5 µM; in the data active = activity change below about -50%; inconclusive = mostly about -30% to -49%; also: % is scaled to controls: 0 for no effect and ±100 for the full control effect
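Secreted IL-1B measured by AlphaLISA bead assay after 16 h compound exposure of THP-1 cells; compounds (final up to 57.5 uM) added 1 h before LPS (250 ng/mL) and ATP (1.25 mM) stimulation; lower signal means less secretion.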
Chronic BCR inh: blocks chronic active B-cell receptor signaling | ABC-DLBCL IkBa-CBG/CBR reporter, luminescence ratio, 4 h | Potency, µM (series often up to 46.1 µM), for inactives: at the highest dose activity change, negative = inhibition, hits mostly inhibitors | hit rate 0.05% among 340,000; active = well fitted inhibition curve with a large enough effect in the signal ratio, with a control signal flat, not every such curve was filed as active; inconclusive = small, poorly fitted or top-dose-only effect, or effect the other way, or a change in a side signal; the % refers to the signal ratio;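 also: potency is read from the fitted curve at half-maximal effect; plate controls were basal doxycycline-induced cells for no effect and cells given 10 µM MG132 for full effect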
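Doxycycline induced both beetle luciferases in TMD8 lymphoma cells; IKK-driven degradation limits the IkappaBalpha-fused green signal, while red luminescence normalises for cell number and nonspecific effects. Compounds tested up to 46 uM, 4 hrs.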
TDP1 cell noCPT: qHTS for Inhibitors of human tyrosyl-DNA phosphodiesterase 1 (TDP1): qHTS in cells in absence of CPT | DT40 Tdp1-/- hTDP1 cells, no CPT, ATP luminescence, 48 h | Potency, µM (top dose mostly 46.2 µM), inactives show top-dose activity change, negative = growth inhibition, hits mostly inhibitors | hit rate 15% among 420,000; also: potency is read from the fitted curve at half-maximal effect; % is scaled to controls: 0 for no effect and ±100 for the full control effect; nearly all actives have a fitted effect of over 55% in size
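DT40 Tdp1-/-;hTDP1 cells, no CPT (DMSO vehicle only), 400 cells/well; compounds pin-transferred; ≥48 hr, 37 °C; CellTiter-Glo 30 min RT dark, luminescence read.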
Numbers without * were called inactive; [ ] = remark or other dose. The list is not random: actives were taken first. Their share in the collection is about 19%. Unless noted, calls follow the shape of the dose curve; as a rule, active = well fitted curve in the direction sought with a large enough effect; inconclusive = small, poorly fitted or top-dose-only effect, or another doubt; inactive = no such curve, though single readings can be large; an effect the other way counts as inactive or inconclusive.

What do the screens show for `COc1ccc(OC)c(NC(=O)c2cccc(NC(=O)c3ccccc3C(=O)O)c2)c1`?
MCF10A rerep: -3%; SW480 rereplic: -8%; TDP1 cell CPT: 10%; IL-1B inflam inh: 0; Chronic BCR inh: -12%; TDP1 cell noCPT: 18%

Results for CCCc1cc(=O)n2[nH]c(NC(=O)c3ccccc3Cl)nc2n1 ?
TDP1 cell CPT: -14%; TDP1 cell noCPT: -7%

Results for C(=C\c1ccnc2ccccc12)/c1ccnc2ccccc12 ?
TDP1 cell CPT: inconclusive; TDP1 cell noCPT: 18µM*

What do the screens show for `COc1ccc(NC(=O)c2cc(C)nc3c2c(C)nn3-c2cccc(Cl)c2C)c(OC)c1`?
TDP1 cell CPT: -16%; TDP1 cell noCPT: -25%

What do the screens show for `COc1ccc(Oc2ncc3nc(C)c(=O)n(-c4ccc(OC)cc4)c3n2)cc1`?
TDP1 cell CPT: 0%; TDP1 cell noCPT: inconclusive

Results for CC1CN(c2nc3c(c(=O)n(Cc4ccc(Cl)cc4)c(=O)n3C)n2C)CC(C)O1 (configuration not stated) ?
MCF10A rerep: 20%; SW480 rereplic: -5%; TDP1 cell CPT: inconclusive; IL-1B inflam inh: 0; Chronic BCR inh: inconclusive; TDP1 cell noCPT: 26µM*

How did Cc1cc(-n2c(C)cc(C(=O)CSc3ccc4c(c3)OCCO4)c2C)no1 do in these assays?
MCF10A rerep: 26%; SW480 rereplic: 2%; TDP1 cell CPT: inconclusive; IL-1B inflam inh: -18; Chronic BCR inh: -6%; TDP1 cell noCPT: 26µM*

How did COC(=O)[C@]12CCCCC=C1N(CCc1ccc(OC)c(OC)c1)C(=O)[C@H](CC(=O)N1CCN(C(=O)C3CC3)CC1)C2 do in these assays?
TDP1 cell CPT: -24%; IL-1B inflam inh: -21; TDP1 cell noCPT: -26%

How did O=C(Sc1nnc(-c2ccccc2)o1)N1c2ccccc2Sc2ccccc21 do in these assays?
MCF10A rerep: 31%; SW480 rereplic: -1%; TDP1 cell CPT: 21µM*; IL-1B inflam inh: -17; Chronic BCR inh: -17%; TDP1 cell noCPT: 18µM*

Results for Oc1c(Cl)cc(Cl)cc1CNc1nc2ccccc2[nH]1 ?
MCF10A rerep: inconclusive; SW480 rereplic: 2%; TDP1 cell CPT: 1%; IL-1B inflam inh: -84*; Chronic BCR inh: -17%; TDP1 cell noCPT: -4%

How did O=C(NCc1nnc(SCc2ccc(F)cc2)n1-c1ccc(F)cc1)C12CC3CC(CC(C3)C1)C2 do in these assays?
MCF10A rerep: 9%; SW480 rereplic: 0%; TDP1 cell CPT: 15µM*; IL-1B inflam inh: inconclusive; Chronic BCR inh: -3%; TDP1 cell noCPT: 29µM*

What do the screens show for `COc1ccc(C(CC(=O)c2ccc(C)cc2)Sc2ccccc2N)cc1` (configuration not stated)?
TDP1 cell CPT: 23µM*; IL-1B inflam inh: 8; TDP1 cell noCPT: inconclusive

How did O=C(COC(=O)c1ccccc1NCCO)Nc1cc(C(F)(F)F)ccc1N1CCOCC1 do in these assays?
MCF10A rerep: inconclusive; SW480 rereplic: inconclusive; TDP1 cell CPT: 18µM*; IL-1B inflam inh: -27; Chronic BCR inh: -1%; TDP1 cell noCPT: inconclusive

How did COc1cccc(CSc2nc3n(n2)C(CC(C)C)C(C(=O)Nc2ccccc2C)=C(C)N3)c1 (configuration not stated) do in these assays?
TDP1 cell CPT: inconclusive; Chronic BCR inh: 12%; TDP1 cell noCPT: -38%

How did COc1ccc(Nc2nc(NN)nc(Nc3ccc(OC)cc3)n2)cc1 do in these assays?
MCF10A rerep: 6%; SW480 rereplic: 12%; TDP1 cell CPT: inconclusive; IL-1B inflam inh: inconclusive; Chronic BCR inh: -8%; TDP1 cell noCPT: 13µM*

Results for Cc1ccccc1-c1nc(CS(=O)(=O)CC(=O)Nc2c(C)cccc2C)c(C)o1 ?
TDP1 cell CPT: inconclusive; TDP1 cell noCPT: 18µM*

Results for CCN(CC)S(=O)(=O)c1cccc(NC(=O)C2SC(=Nc3ccc(C)cc3C)C(C(=O)NCC3CCCO3)=C2N)c1 (configuration not stated) ?
MCF10A rerep: inconclusive; SW480 rereplic: inconclusive; TDP1 cell CPT: inconclusive; IL-1B inflam inh: 0; Chronic BCR inh: -5%; TDP1 cell noCPT: 23µM*

How did CNC[C@@H]1Oc2cc(Br)ccc2S(=O)(=O)N([C@@H](C)CO)C[C@@H]1C do in these assays?
TDP1 cell CPT: -16%; IL-1B inflam inh: 13; TDP1 cell noCPT: 0%

Results for CCOC(=O)N1CCN(Cc2ccc(O)c3ncccc23)CC1 ?
MCF10A rerep: 21µM*; SW480 rereplic: 5.8µM*; TDP1 cell CPT: 0.58µM*; IL-1B inflam inh: -9; Chronic BCR inh: inconclusive; TDP1 cell noCPT: 0.65µM*

Results for CCOC(=O)/C=C/c1ccc2c(c1)S(=O)(=O)N(Cc1ccc(OC)cc1)[C@H]2CC(=O)OCC ?
MCF10A rerep: inconclusive; SW480 rereplic: -12%; TDP1 cell CPT: 21µM*; IL-1B inflam inh: -15; TDP1 cell noCPT: 13µM*

Results for O=S(=O)(NCc1ccco1)c1ccc(Cl)nc1 ?
MCF10A rerep: -5%; SW480 rereplic: -48%; TDP1 cell CPT: 2%; IL-1B inflam inh: -5; Chronic BCR inh: 1%; TDP1 cell noCPT: 8%

What do the screens show for `O=C(Nc1ccccc1Br)N1CCN2CCCCC2C1` (configuration not stated)?
TDP1 cell CPT: -22%; TDP1 cell noCPT: 11%

Results for COC(=O)c1nn(-c2c(C)n(C)n(-c3ccccc3)c2=O)cc1O ?
MCF10A rerep: 4.1µM*; SW480 rereplic: 5%; TDP1 cell CPT: -10%; IL-1B inflam inh: 1; Chronic BCR inh: 0%; TDP1 cell noCPT: -2%

How did O=C(CCl)N1c2ccccc2SCC1c1ccccc1 (configuration not stated) do in these assays?
MCF10A rerep: 7.3µM*; SW480 rereplic: 15µM*; TDP1 cell CPT: 2.6µM*; IL-1B inflam inh: -105*; Chronic BCR inh: inconclusive; TDP1 cell noCPT: 3.3µM*

What do the screens show for `COc1cc2nc(Nc3cccc(F)c3)nc(N)c2cc1OC`?
MCF10A rerep: inconclusive; SW480 rereplic: 1%; TDP1 cell CPT: 12µM*; Chronic BCR inh: inconclusive; TDP1 cell noCPT: 5.8µM*

Results for COc1ccc(OC)c2c1C(=O)C(Cl)=C(Cl)C2=O ?
MCF10A rerep: 2.6µM*; SW480 rereplic: inconclusive; TDP1 cell CPT: 0.23µM*; IL-1B inflam inh: -117*; Chronic BCR inh: inconclusive; TDP1 cell noCPT: 0.41µM*

How did Fc1ccccc1-c1cc2ccccc2cn1 do in these assays?
MCF10A rerep: inconclusive; SW480 rereplic: -9%; TDP1 cell CPT: 7%; IL-1B inflam inh: 1; Chronic BCR inh: -6%; TDP1 cell noCPT: 8%

How did CCCNC(=O)CCCN1C(=O)c2ccccc2Sc2ncccc21 do in these assays?
MCF10A rerep: -13%; SW480 rereplic: 1%; TDP1 cell CPT: -20%; IL-1B inflam inh: -8; Chronic BCR inh: 0%; TDP1 cell noCPT: 9%
